# Structures can show the parent of a compound that is named as a salt.
# System: Saccharomyces cerevisiae
# Assay: fraction of cells in G1 phase (DNA content, flow cytometry); higher = more cells with unreplicated DNA (G1 delay)
# Settings: temperature: 30 C; YPD; JTY2953 pdr5 snq2 (sensitized); drug added to: cultures diluted from stationary phase; 6-7 h
# Summary of the method: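 S. cerevisiae in YPD at 30°C was dosed with library drugs, using a final 20 µg/ml for sensitized JTY2953 diluted 1∶200 from overnight and fixed at 6–7 h, or dosing dividing JTY2953 (fixed at 6 h) and BY4741 (fixed at 4.33 h). Ethanol-fixed, SYTOX Green-stained cells were read by flow cytometry (10,000 events). The G1 fraction is taken as the Dean-Jett-Fox G1 peak area divided by the G1 and G2/M areas combined.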
row,Structure (SMILES),fraction of cells in G1 phase
1,CS(=O)(=O)c1ccc([C@H](O)[C@@H](COC(=O)CN)NC(=O)C(Cl)Cl)cc1 [Thiamphenicol glycinate] (48.3934 µM),0.478
2,CC(C(=O)O)c1ccc(-c2ccccc2)c(F)c1 (centres undefined) [Flurbiprofen] (81.8773 µM),0.524
3,NCCCC(O)(P(=O)(O)O)P(=O)(O)O [Alendronate] (80.6158 µM),0.456
4,CNCCC(Oc1ccccc1OC)c1ccccc1 (centres undefined) [Nisoxetine HCl] (73.7022 µM),0.511
5,C[C@]12C=CC(=O)C=C1CC[C@H]1[C@@H]3C[C@@H](O)[C@](O)(C(=O)CO)[C@@]3(C)C[C@H](O)[C@@]12F [Triamcinolone] (50.7043 µM),0.483
6,CN(C)c1nc(N(C)C)nc(N(C)C)n1 [Altretamine] (95.1095 µM),0.49
7,O=C1CC2(CCCC2)CC(=O)N1CCCCN1CCN(c2ncccn2)CC1 [Buspirone HCl] (51.8789 µM),0.499
8,COc1ccccc1OCC(O)CN1CCN(CC(=O)Nc2c(C)cccc2C)CC1 (centres undefined) [Ranolazine 2HCl] (46.7783 µM),0.445
9,CN(Cc1cc(Br)cc(Br)c1N)C1CCCCC1 [Bromhexine HCl] (53.1721 µM),0.466
10,C[C@@H](O)[C@@H]1NC(=O)[C@H](CCCCN)NC(=O)[C@@H](Cc2c[nH]c3ccccc23)NC(=O)[C@H](Cc2ccccc2)NC(=O)[C@@H](NC(=O)[C@H](N)Cc2ccccc2)CSSC[C@@H](C(=O)N[C@H](CO)[C@@H](C)O)NC1=O [Octreotide] (19.6221 µM),0.478
11,CC(C)[C@H]1CC[C@H](C(=O)N[C@H](Cc2ccccc2)C(=O)O)CC1 [nateglinide] (63.0056 µM),0.489
12,CCc1ccc(CCOc2ccc(CC3SC(=O)NC3=O)cc2)nc1 (centres undefined) [Pioglitazone] (56.1093 µM),0.477
13,O=C(CCNNC(=O)c1ccncc1)NCc1ccccc1 [Nialamide] (67.0359 µM),0.512
14,CCCCCOC(=O)Nc1nc(=O)n([C@@H]2O[C@H](C)[C@@H](O)[C@H]2O)cc1F [Capecitabine] (55.6483 µM),0.442
15,Cn1cnc([N+](=O)[O-])c1Sc1ncnc2[nH]cnc12 [Azathioprine] (72.1241 µM),0.465
16,COc1ccc2[nH]c([S@@+]([O-])Cc3ncc(C)c(OC)c3C)nc2c1 [Esomeprazole potassium] (57.9 µM),0.522
17,CO/N=C(\C(=O)N[C@@H]1C(=O)N2C(C(=O)[O-])=C(C[N+]3(C)CCCC3)CS[C@H]12)c1csc(N)n1 [Cefepime] (41.6174 µM),0.504
18,CC[C@H]1OC(=O)[C@H](C)[C@@H](O[C@H]2C[C@@](C)(OC)[C@@H](O)[C@H](C)O2)[C@H](C)[C@@H](O[C@@H]2O[C@H](C)C[C@H](N(C)C)[C@H]2O)[C@](C)(O)C[C@@H](C)/C(=N\OCOCCOC)[C@H](C)[C@@H](O)[C@]1(C)O [Roxithromycin] (23.8929 µM),0.472
19,CCCc1nc(C)c2c(=O)nc(-c3cc(S(=O)(=O)N4CCN(CC)CC4)ccc3OCC)[nH]n12 [Vardenafil] (40.9322 µM),0.511
20,CC(=O)OCC(=O)NCCCOc1cccc(CN2CCCCC2)c1 [Roxatidine acetate HCl] (57.3977 µM),0.461

row,Structure (SMILES),fraction of cells in G1 phase
1,CCCCC[C@H](O)/C=C/[C@H]1[C@H](O)CC(=O)[C@@H]1CCCCCCC(=O)O [Alprostadil] (56.4189 µM),0.447
2,COc1ccc2[nH]c([S+]([O-])Cc3ncc(C)c(OC)c3C)nc2c1 (centres undefined) [Omeprazole] (57.9 µM),0.486
3,O=C(CCCN1CCN(c2ccccn2)CC1)c1ccc(F)cc1 [Azaperone] (61.0864 µM),0.582
4,C=CC[N+]1([C@H]2C[C@H]3[C@@H]4CC[C@H]5C[C@H](O)[C@@H](N6CCOCC6)C[C@]5(C)[C@H]4CC[C@]3(C)[C@H]2OC(C)=O)CCCC1 [Rocuronium bromide] (37.7508 µM),0.479
5,CN1CCN(c2c(F)cc3c(=O)c(C(=O)O)cn4c3c2SCC4)CC1 [Rufloxacin] (55.0337 µM),0.466
6,CC1(C)O[C@@H]2C[C@H]3[C@@H]4C[C@H](F)C5=CC(=O)C=C[C@]5(C)[C@@]4(F)[C@@H](O)C[C@]3(C)[C@]2(C(=O)CO)O1 [Fluocinolone acetonide] (44.1989 µM),0.48
7,O=C(O)/C=C/c1ccc(Cn2ccnc2)cc1 [Ozagrel] (87.6221 µM),0.471
8,CCCCN1CCCCC1C(=O)Nc1c(C)cccc1C (centres undefined) [Bupivacaine HCl] (69.3393 µM),0.447
9,CCCCC1C(=O)N(c2ccccc2)N(c2ccccc2)C1=O [Phenylbutazone] (64.8543 µM),0.499
10,CN(CCOc1ccc(NS(C)(=O)=O)cc1)CCc1ccc(NS(C)(=O)=O)cc1 [Dofetilide] (45.2927 µM),0.551
11,CN(C)C(=O)C(CCN1CCC(O)(c2ccc(Cl)cc2)CC1)(c1ccccc1)c1ccccc1 [Loperamide] (38.9864 µM),0.512
12,NC(=O)c1ncn([C@@H]2O[C@H](CO)[C@@H](O)[C@H]2O)n1 [Ribavirin] (81.8972 µM),0.481
13,CC(C)n1c(/C=C/[C@@H](O)C[C@@H](O)CC(=O)O)c(-c2ccc(F)cc2)c2ccccc21 [Fluvastatin Na] (48.6053 µM),0.464
14,CCOC(=O)c1ncn2c1CN(C)C(=O)c1cc(F)ccc1-2 [Flumazenil] (65.9423 µM),0.507
15,COc1cc(NS(=O)(=O)c2ccc(N)cc2)nc(OC)n1 [Sulfadimethoxine] (64.4467 µM),0.48
16,COc1c(C)c2c(c(O)c1C/C=C(\C)CCC(=O)OCCN1CCOCC1)C(=O)OC2 [Mycophenolate mofetil] (46.1355 µM),0.513
17,CC1CNc2c(cccc2S(=O)(=O)N[C@@H](CCCNC(=N)N)C(=O)N2CC[C@@H](C)C[C@@H]2C(=O)O)C1 (some centres undefined) [Argatroban] (39.3202 µM),0.487
18,N[C@@H](Cc1cc(I)c(Oc2cc(I)c(O)c(I)c2)c(I)c1)C(=O)O (25.7441 µM),0.486
19,CCN(CC)C(=O)/C(C#N)=C/c1cc(O)c(O)c([N+](=O)[O-])c1 [Entacapone] (65.5109 µM),0.508
